Source: ChEMBL document CHEMBL3988442, “University of Dundee, Small-Polar-MMV Screening Library” (2021)
The whole screen tested about 69,000 compounds, of which about 1,000 (1.4%) showed an effect of 50% or more. The sample holds strong results, similar compounds and a random draw of the others, so the mix is not that of the screen.

Tested on: Leishmania donovani
Test: Leishmania intramacrophage assay
Assay type: functional, organism-based
Set-up: scale not given: in the data most compounds retested in dose-response had high values

Compound: c1cncc(-c2ccnn2CN2CCC3(CC2)OCCO3)c1
- Percent Effect (30.3 µM, […]): 24.88%

Compound: c1cncc(-c2ccnn2CN2CCOCC2)c1
- Percent Effect (30.3 µM, […]): -9.601%

Compound: c1cnc(N2CCN(Cn3nccc3-c3cccnc3)CC2)nc1
- Percent Effect (30.3 µM, […]): 61.02%

Compound: CC(C)(C)CCN1CCN(Cn2nccc2-c2cccnc2)CC1
- Percent Effect (30.3 µM, […]): 14.91%

Compound: CC(C)(C)C(=O)N1CCN(Cn2nccc2-c2cccnc2)CC1
- Percent Effect (30.3 µM, […]): 7.096%

Compound: Clc1ccc(CN2CCN(Cn3nccc3-c3cccnc3)CC2)s1
- Percent Effect (30.3 µM, […]): 56.59%

Compound: COc1ccc(CC2CN(C(=O)c3ocnc3C)CCO2)cc1 (stereo not drawn)
- Percent Effect (30.3 µM, […]): -6.657%

Compound: N#Cc1ccccc1C(=O)N1C[C@H](CO)C[C@H](CN2CCCC2)C1
- Percent Effect (30 µM, 30.03 µM): 18.98%

Compound: Cc1nc2ccnn2c(C)c1CCC(=O)N1CCN(CCO)CC1
- Percent Effect (30 µM): 14.29%

Compound: CC(=O)N1CCCC(c2ccc(Cc3ccccc3)cn2)C1 (stereo not drawn)
- Percent Effect (30.3 µM, […]): -26.06%

Compound: Cc1nc(CN2CCO[C@H]3CN(C(=O)c4cscn4)C[C@H]32)cs1
- Percent Effect (30.3 µM, […]): 38.15%

Compound: Cc1ccsc1CN1CCc2nc3ccsc3c(=O)n2CC1.Cl
- Percent Effect (30.3 µM, […]): 14.2%

Compound: CC(C)Cc1ncc2c(n1)CN(c1cc(NCCO)nc(N)n1)C2
- Percent Effect (30.3 µM, […]): 22.17%

Compound: COc1ccc2[nH]c3c(c2c1)CN(c1cc(NCCO)nc(N)n1)CC3
- Percent Effect (30.3 µM, […]): 13.82%

Compound: Nc1nc(NCCO)cc(N2CCc3c([nH]c4ccccc34)C2)n1
- Percent Effect (30.3 µM, […]): 50.32%

Compound: CC(=O)N1CCO[C@@H]2CN(Cc3ccccc3F)C[C@@H]2C1.O=C(O)C(F)(F)F
- Percent Effect (30.3 µM, […]): 6.292%

Compound: O=C(NCc1cccs1)C1CNCC12CCOCC2.O=C(O)C(F)(F)F (stereo not drawn)
- Percent Effect (30.3 µM, […]): 12.59%

Compound: CCN1CCC(NC(=O)N(C)Cc2csc3ccccc23)CC1
- Percent Effect (30.3 µM, […]): 82.94%

Compound: CN(Cc1csc2ccccc12)C(=O)NC1CCS(=O)(=O)C1 (stereo not drawn)
- Percent Effect (30.3 µM, […]): 11.38%

Compound: CC(C)CN1CCC(NC(=O)N(C)Cc2csc3ccccc23)CC1
- Percent Effect (30.3 µM, […]): 39.03%

Compound: COc1ccc(CCC(=O)Nc2cccnc2N2CCCC2)cc1Br
- Percent Effect (30 µM, 30.03 µM): 33.61%

Compound: Cc1ccc(CNC(=O)CN2CCOC(Cn3cncn3)C2)s1 (stereo not drawn)
- Percent Effect (30 µM): 21.75%

Compound: Cc1nc(Nc2nnc(C)s2)cc(C2CCCN2c2ccncn2)n1 (stereo not drawn)
- Percent Effect (30.3 µM, […]): -2.613%

Compound: CCC(NC(=O)C(C)(C)C)c1ccccc1C (stereo not drawn)
- Percent Effect (30.3 µM, […]): -8.319%

Compound: COCC(=O)N1CCN(C(=O)NC(C)C)CC2(CC(=O)N(C)C2)C1 (stereo not drawn)
- Percent Effect (30.3 µM, […]): 56.1%

Compound: CC(C)CC(=O)N1CCN(C(=O)NC(C)C)CC2(CC(=O)N(C)C2)C1 (stereo not drawn)
- Percent Effect (30.3 µM, […]): -8.176%

Compound: CC(=O)N1CCN(C(=O)NC(C)C)CC2(CC(=O)N(C)C2)C1 (stereo not drawn)
- Percent Effect (30.3 µM, […]): 6.648%

Compound: CCc1cnc(CN(C)C2CCN(CCCNS(C)(=O)=O)C2)o1 (stereo not drawn)
- Percent Effect (30.3 µM, […]): 8.531%
